Unmarked numbers belong to inactive results. Records with an inconclusive call do not appear. The source made the active and inactive calls. Unless noted, calls follow the shape of the dose curve; as a rule, active = well fitted curve in the direction sought with a large enough effect in the repeat runs; inconclusive = weak or mixed curves; inactive = no such curve, though single readings can be large; an effect the other way counts as inactive or inconclusive.

Test [1] can be described thus: qHTS assay for small molecule agonists of the p53 signaling pathway (AID 651631; calls by dose curve; also: % is scaled to controls: 0 for no effect and ±100 for the full control effect; nearly all actives have a fitted effect of over 15% in size). An outline of the steps: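 Readout was fluorescence from the LiveBLAzer FRET substrate, applied for 2 h at room temperature after 16 h compound exposure at 37 °C. Cells were the p53RE-bla HCT-116 line, with beta-lactamase driven by p53 response elements.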
The nature of test [2]: qHTS assay for small molecules that induce genotoxicity in human embryonic kidney cells expressing luciferase-tagged ATAD5 (AID 651632). Also: % is scaled to controls: 0 for no effect and ±100 for the full control effect; nearly all actives have a fitted effect of over 15% in size. An outline of the steps: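 ATAD5-luc HEK293T, 2,000 cells/well; cpd or DMSO pin-transferred; 16 hr, 37C/5% CO2; Amplite 30 min RT; luminescence.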
Test [3] is described as follows: qHTS assay for small molecule agonists of the p53 signaling pathway - cell viability (AID 651633; calls by dose curve; also: series mostly up to about 83 µM; % is scaled to controls: 0 for no effect and ±100 for the full control effect; nearly all actives have a fitted effect of over 30% in size). An outline of the steps: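 p53RE-bla cells were treated with compound for 16 hours at 37 C. Cytotoxicity was then measured as CellTiter-Glo luminescence after 30 min at room temperature.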
Test [4] can be described thus: qHTS assay for small molecules that induce genotoxicity in human embryonic kidney cells expressing luciferase-tagged ATAD5 - cell viability (AID 651634; calls by dose curve; also: % is scaled to controls: 0 for no effect and ±100 for the full control effect; nearly all actives have a fitted effect of over 25% in size). An outline of the steps: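 Fluorescence from CellTiter-Fluor, reporting protease activity within live cells, served as the viability read-out. HEK293T cells carrying luciferase-tagged ATAD5 had been treated with compound for 15.5 hr at 37C.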

Test [5] is described as follows: qHTS assay for small molecule disruptors of the mitochondrial membrane potential - cell viability (AID 720634; calls by dose curve;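 also: human HepG2 liver cancer cells; series mostly up to about 83 µM; % is scaled to controls: 0 for no effect and ±100 for the full control effect; nearly all actives have a fitted effect of over 20% in size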). An outline of the steps:
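Cells: HepG2, 2,000/well, attached overnight. Compound 1 hr, 37 C/5% CO2. +m-MPI dye, +CellTiter-Glo 30 min RT. Readout: luminescence (ATP).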
Background: qHTS replaces the single test concentration by a dilution series.

The nature of test [6]: qHTS assay to test for compound auto fluorescence at 590 nm (red) in HepG2 cells (AID 720674). Also: % is scaled to controls: 0 for no effect and ±100 for the full control effect. Summed up: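 HepG2 cells, 2,000 per well in MEM with 10% FBS, attached overnight at 37 C, then got 23 nL compound or DMSO. After 1 hr at 37 C, 5% CO2, red fluorescence was read at 540/590 nm against Rose Bengal sodium as reference.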
Test [7] can be described thus: qHTS assay to test for compound auto fluorescence at 535 nm (green) in HepG2 cells (AID 720675). Also: % is scaled to controls: 0 for no effect and ±100 for the full control effect.
The nature of test [8]: qHTS assay to test for compound auto fluorescence at 460 nm (blue) in HEK293 cells (AID 720678). Also: % is scaled to controls: 0 for no effect and ±100 for the full control effect. An outline of the steps: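 After cell attachment (4-5 hr, 37C), compounds were pinned onto HEK293 monolayers in 10% dialyzed FBS medium. The blue channel (405/460 nm) was read following overnight culture. Equivalency was calculated against triamterene.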
Test [9] can be described thus: qHTS assay to test for compound auto fluorescence at 535 nm (green) in HEK293 cells (AID 720680). Also: % is scaled to controls: 0 for no effect and ±100 for the full control effect.
Test [10] can be described thus: qHTS assay to test for compound auto fluorescence at 460 nm (blue) in HEK293 cell free culture (AID 720681). Also: % is scaled to controls: 0 for no effect and ±100 for the full control effect. Summed up:
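Compounds were added to cell-free DMEM with 10% FBS and fluorescence read directly. The blue channel used 405 nm excitation and 460 nm emission, with triamterene as the reference fluorophore.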

Test [11] is described as follows: qHTS assay to test for compound auto fluorescence at 535 nm (green) in HEK293 cell free culture (AID 720682). Also: % is scaled to controls: 0 for no effect and ±100 for the full control effect. Summed up: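 Compounds were pin-transferred into cell-free DMEM with 10% FBS, and green fluorescence was read at excitation 485 nm and emission 535 nm. Intensities were expressed as fluorescein-equivalent values.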
The nature of test [12]: qHTS assay to test for compound auto fluorescence at 590 nm (red) in HEK293 cell free culture (AID 720683). Also: % is scaled to controls: 0 for no effect and ±100 for the full control effect. Summed up: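 Cell-free wells of DMEM with 10% FBS received compound, and intrinsic fluorescence was read at excitation/emission 540/590 nm. Values expressed as equivalence to Rose Bengal sodium.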
The nature of test [13]: qHTS assay to test for compound auto fluorescence at 460 nm (blue) in HepG2 cell free culture (AID 720685). Also: % is scaled to controls: 0 for no effect and ±100 for the full control effect. Summed up:
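Compound (23 nL) or DMSO pinned into cell-free MEM with 10% FBS; blue fluorescence read at 405/460 nm excitation/emission, expressed as auto-fluorescence equivalency to triamterene.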

Test [14] is described as follows: qHTS assay to test for compound auto fluorescence at 535 nm (green) in HepG2 cell free culture (AID 720686). Also: % is scaled to controls: 0 for no effect and ±100 for the full control effect.
Test [15] can be described thus: qHTS assay to test for compound auto fluorescence at 460 nm (blue) in HepG2 cells (AID 720687). Also: % is scaled to controls: 0 for no effect and ±100 for the full control effect. An outline of the steps:
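HepG2 cells in MEM with 10% FBS, attached overnight at 37 C, were exposed to compound or DMSO for 1 hr at 37 C, 5% CO2. Blue fluorescence was read at 405/460 nm, with triamterene as reference fluorophore.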

The nature of test [16]: qHTS assay to test for compound auto fluorescence at 590 nm (red) in HEK293 cells (AID 720679). Also: % is scaled to controls: 0 for no effect and ±100 for the full control effect. Summed up:
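Plates of HEK293 cells (10% dialyzed FBS) are treated with 23 nL compound or DMSO vehicle after a 4-5 hr attachment period, incubated overnight at 37C, and read for red fluorescence at 540/590nm.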

Test [17] is described as follows: qHTS assay for small molecule disruptors of the mitochondrial membrane potential (AID 720635). Also: potency is read from the fitted curve at half-maximal effect. An outline of the steps:
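HepG2 cells exposed to compound 1 hr at 37C, then Mito-MPS dye 30 min. Ratio read of aggregate (540/590 nm) versus monomer (490/535 nm) fluorescence.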

Test [18] is described as follows: qHTS assay to test for compound auto fluorescence at 590 nm (red) in HepG2 cell free culture (AID 720684). Also: % is scaled to controls: 0 for no effect and ±100 for the full control effect. Summed up: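 Compounds are added to culture medium (MEM, 10% FBS) lacking cells, then fluorescence is read at excitation 540 nm, emission 590 nm, with Rose Bengal sodium as the equivalency standard.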
For test [19], the target named is Glucocorticoid receptor (Homo sapiens) (UniProt P04150). Kind of test: qHTS assay to identify small molecule agonists of the glucocorticoid receptor (GR) signaling pathway (AID 720691; active = well fitted activation curve with a large enough effect in the signal ratio in the repeat runs, not every such curve was filed as active; the % refers to the signal ratio; also: % is scaled to controls: 0 for no effect and ±100 for the full control effect). Summed up:
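Fluorescence intensity from LiveBLAzer B/G FRET substrate (2 h, room temperature) reports beta-lactamase expression driven by the glucocorticoid response element in GR-bla HeLa cells after 18 h compound exposure at 37 C.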

Test [20] has the same target. As to the kind of experiment: qHTS assay to identify small molecule antagonists of the glucocorticoid receptor (GR) signaling pathway (AID 720692; active = well fitted inhibition curve with a large enough effect in the signal ratio in the repeat runs, not every such curve was filed as active; the % refers to the signal ratio; also: % is scaled to controls: 0 for no effect and ±100 for the full control effect). Summed up: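 HeLa GR-bla cells; cmpd + dex 5 nM final, 18 h 37 C; LiveBLAzer B/G FRET substrate 2 h RT; fluorescence intensity read. Antagonist mode, qHTS.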

Sequence of Glucocorticoid receptor (Homo sapiens) (P04150 whole entry, looked up): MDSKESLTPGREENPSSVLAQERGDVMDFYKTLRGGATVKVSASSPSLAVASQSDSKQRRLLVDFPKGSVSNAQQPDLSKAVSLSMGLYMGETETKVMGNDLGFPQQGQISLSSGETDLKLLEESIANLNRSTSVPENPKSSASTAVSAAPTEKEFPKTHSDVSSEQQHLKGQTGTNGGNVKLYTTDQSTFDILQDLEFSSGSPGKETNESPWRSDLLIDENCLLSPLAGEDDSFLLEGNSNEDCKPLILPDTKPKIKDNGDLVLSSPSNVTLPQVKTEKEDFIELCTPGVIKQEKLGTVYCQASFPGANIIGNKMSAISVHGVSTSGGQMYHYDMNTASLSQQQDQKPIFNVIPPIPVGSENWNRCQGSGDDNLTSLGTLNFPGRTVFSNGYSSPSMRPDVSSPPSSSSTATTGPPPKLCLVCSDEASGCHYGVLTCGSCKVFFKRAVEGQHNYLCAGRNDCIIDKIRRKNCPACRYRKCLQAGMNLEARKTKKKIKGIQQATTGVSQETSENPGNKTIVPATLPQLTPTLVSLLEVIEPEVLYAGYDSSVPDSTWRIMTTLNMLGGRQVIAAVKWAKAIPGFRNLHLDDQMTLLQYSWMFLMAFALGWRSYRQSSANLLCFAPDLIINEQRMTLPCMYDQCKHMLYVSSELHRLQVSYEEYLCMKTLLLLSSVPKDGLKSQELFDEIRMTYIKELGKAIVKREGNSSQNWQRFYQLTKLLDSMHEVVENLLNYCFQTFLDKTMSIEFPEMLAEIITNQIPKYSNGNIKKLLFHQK

Turning to `C=C(C)C(=O)OC(C)C`, the Potency entry in test [1], in [2], in test [3], in [4], in test [5] and in test [8] was “inactive” in each case. Also, the Potency entry in test [10], in test [13] and in test [15] was “inactive” in each case. The result in [6], in test [7], in test [9], in test [11], in [12] and in test [14] was inactive.
In the case of `COc1ccc(C(C)=O)cc1`, the Potency result in test [1], in test [2], in test [3], in [4], in test [5] and in test [8] was “inactive” in each case. Further, the Potency entry in [10], in test [13] and in test [15] was “inactive” each time. Moreover, the result in test [6], in test [7], in test [16], in [9], in [11] and in test [12] was inactive. For the same compound, the outcome in test [14] was inactive.
As to `N#Cc1cc2ccccc2c2ccccc12`, the Potency entry in test [1], in [2], in [3], in test [4], in [8] and in test [13] was “inactive” throughout. Also, the Potency result in [15], in test [19] and in [20] was “inactive” in each case. Besides, the Potency in test [17] was 38.8 µM (active). Also, the call in [6], in test [7], in test [16], in [9], in [11] and in test [12] was inactive. Moreover, the result in test [18] and in test [14] was inactive.
On to `O=C=NC1CCC(CC2CCC(N=C=O)CC2)CC1` (stereo not given), for which the Potency entry in test [1], in test [2], in [3], in [4], in test [5] and in [10] was “inactive” in each case. Further, the Potency result in test [13], in test [15], in [19] and in [20] was “inactive” throughout. Moreover, the compound was called inactive in [6], in test [7], in [9], in test [11], in test [12] and in test [18]. Also, in test [14], the compound was classed as inactive.
Take `CC(C)c1cccc(C(C)C)c1NC(=O)NS(=O)(=O)c1cc(C(C)(C)O)co1`: the Potency result in test [1], in test [2], in test [3], in test [4], in [5] and in [8] was “inactive” in each case. For the same compound, the Potency entry in test [13], in test [15] and in test [19] was “inactive” throughout. The compound was called inactive in test [6], in test [7], in test [16], in test [9], in [11] and in [12]. For the same compound, the result in test [18] and in test [14] was inactive.
As to `CC(=O)N(O)CCCCCNC(=O)CCC(=O)N(O)CCCCCNC(=O)CCC(=O)N(O)CCCCCN`, the Potency entry in test [1], in [2], in test [3], in [4], in [5] and in test [19] was “inactive” each time. For the same compound, the Potency entry in [20] is “inactive”. Also, in test [6], the fluorescence, relative to Rose Bengal was 0.119% [at 18.6 µM]. For the same compound, the fluorescence, % of fluorescein control was -0.0519% [at 18.6 µM] in [7] and 0.169% [at 18.6 µM] in [14]. Further, the fluorescence, % of triamterene in test [8] is -0.0021% [at 18.6 µM]. Besides, in test [9], the fluorescence, % of fluorescein was 0.127% [at 18.6 µM]. Moreover, the figures for the fluorescence, % of fluorescent control in test [12], in test [13] and in test [15] were -0.0386% [at 18.6 µM], 0.0393% [at 18.6 µM] and 0.041% [at 18.6 µM], respectively. Further, in test [18], the fluorescence, % of Rose Bengal is -0.352% [at 18.6 µM].
For `C=CC(C)(CCC=C(C)C)OC(=O)c1ccccc1` (stereo not given), the Potency result in [1], in test [2], in [3], in test [4], in [5] and in test [8] was “inactive” throughout. The Potency result in test [10], in test [13] and in [19] was “inactive” throughout. Further, the call in [7], in test [16], in test [9], in test [11], in test [12] and in test [18] was inactive. Besides, the result in test [14] was inactive.

These data come from PubChem BioAssay (Tox21).
